MLLE-PAM2 inh: inhibitors of microRNA-mediated deadenylation, human PABP1 MLLE binding; GST-MLLE / FITC-PAM2 fluorescence polarization; hit rate 0.36% among 360,000; AID 588489; P11940; inhibition, % at 20 µM; in the data active = inhibition above about 35%, passing the limit was not always enough;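 note: plate controls were DMSO wells with GST-MLLE for no effect and wells lacking GST-MLLE protein for full effect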
NRP1-CendR mod: alters CendR peptide binding to human NRP-1 | O14786 | FAM-RPARPAR peptide binding to NRP-1, fluorescence polarization | inhibition, % at 25 µM | hit rate 0.85% among 360,000 | AID 602438;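 active = inhibition or corrected inhibition above about 18%, plus a signal ratio from 0.5 to 1.5, limit read from the data, passing the limit was not always enough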
eIF4H inh: inhibitors of RNA binding by human eIF4H; eIF4H fluorescence polarization binding assay; inhibition, % at 35 µM; hit rate 0.94% among 290,000; AID 2012;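 note: calls also rest on retests at 20 µM and on dose response follow-up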
PABP polyA inh: blocks human PABP binding to poly(A) RNA; AID 2014; fluorescence polarization; hit rate 1% among 290,000; inhibition, % at 35 µM;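 note: calls also rest on retests at 20 µM and on dose response follow-up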
The depositor's hits bear a star; ? = inconclusive; . = no result shown; + = active, no number. Rows were chosen to be rich in hits. Some 2.1% of all compounds tested hit in one or more screens of this group. Unless noted, the rule behind the calls is not given here.

SMILES	MLLE-PAM2 inh	NRP1-CendR mod	eIF4H inh	PABP polyA inh
CC1CCCC(NC(=O)CN2CCN(S(=O)(=O)c3cccs3)CC2)C1C (stereo not drawn)	-14	8	.	.
Cc1c(Cl)cccc1NC(=O)CCCn1cnc([N+](=O)[O-])n1	9	-1	-10	-10
CC(C)CNC(=O)/C=C/C=C/CCCC/C=C/c1ccc2c(c1)OCO2	7	25*	.	.
O=C1NC(=Nc2ccc(O)cc2)S/C1=C\C=C\c1ccco1	-40	-19	83*	94*
CCC(CC)c1nnc(NC(=O)CS(=O)(=O)Cc2ccccc2)s1	19	-10	.	.
O=C(COC(=O)Cc1cccs1)NCc1ccc(F)cc1	-18	25*	-5	9
Cc1cc(SCC(=O)NC(=O)NCc2ccco2)nc2ccccc12	7	-2	-6	13
Cc1ccccc1/C=C\c1nc2ccccc2c(=O)n1Cc1ccccc1	-9	-4	13	1
CCCCCC(=O)Nc1cccc(C2=NOC3(C2)C[C@H](C(N)=O)N(C(=O)CC#N)C3)c1 (stereo partly drawn)	.	.	103	67*
CN(C)c1ccc(C(CNS(=O)(=O)c2ccc([N+](=O)[O-])cc2)N2CCCC2)cc1 (stereo not drawn)	-8	-5	.	.
O=C(CCCn1cnc([N+](=O)[O-])n1)Nc1cccc(Cl)c1Cl	20	31*	0	8
CCc1cccc(C)c1NC(=O)CC1Oc2ccc(C)cc2NC1=O (stereo not drawn)	-10	-4	-14	-3
O=C(COC(=O)COc1ccccc1)NCCC1=CCCCC1	0	4	.	.
COc1cc(C(=O)OCC(=O)Nc2ccc(F)cc2F)cc(OC)c1OC	-3	0	72*	84*
Cn1c(-c2ccc([N+](=O)[O-])cc2)nc2ccccc21	4	12	-13	-6
O=c1[nH]c(Nc2ccccc2Cl)cc2ccccc12	12	-10	.	.
COc1ccc(C(C)=O)cc1CSc1nc2cc(Cl)ccc2o1	-12	-10	65*	35*
CCN(CC)CCN1CCN(c2cnc(C)cn2)CC1	-1	23*	.	.
NNC(=O)c1oc2nc(-c3cccs3)cc(-c3ccco3)c2c1N	-52	-62	?	22*
CCN(Cc1ccccc1)C(=O)c1c(-c2ccccc2Cl)noc1C	-17	3	-6	-6
CCOC(=O)C(NC(=O)CCl)(Nc1sc(C)c(CC)c1C#N)C(F)(F)F (stereo not drawn)	13	6	3	3
O=C(NCCN1CCN(C(=O)c2cccc(Br)c2)CC1)C(=O)Nc1ccc(Br)cc1	-9	12	5	17
OCc1nc2ccccc2n1CCCc1ccccc1	1	12	.	.
Cc1ccn(CC(=O)NC2CC(C)(C)Cc3c2cnn3-c2ccc(F)cc2)n1 (stereo not drawn)	-8	2	-6	6
CCO/C=C1\C(=O)N(CC)c2ccccc21	16	-9	+	70*
SMILES	MLLE-PAM2 inh	NRP1-CendR mod	eIF4H inh	PABP polyA inh
CC1C(=O)Nc2ccc(S(=O)(=O)NCCc3ccc(Cl)cc3)cc2NC1=O (stereo not drawn)	0	24*	32	19
CCCCC1NC(C(=O)O)CS1 (stereo not drawn)	38*	-4	-2	-1
COc1ccc(CNC(=O)CN2C(=O)NC3(CCCc4sccc43)C2=O)cc1OC (stereo not drawn)	-11	10	.	.
C(=N\NC1=Nc2cccc3cccc1c23)/c1ccccc1	-69	-10	?	-15
Cc1ccc(S(=O)(=O)N(C)C)cc1-n1c(SCC(=O)Nc2ccc(F)c(F)c2F)nc2ccccc2c1=O	0	13	-8	-11
COc1ccc(NS(=O)(=O)c2cc(NC(=O)c3ccc(=O)[nH]n3)ccc2N2CCOCC2)cc1	16	-5	.	.
CCOC(=O)c1cc(-c2ccco2)nn1-c1ccc(C)cc1	-9	-11	2	44
NC1=Nc2cccc3cccc1c23	-29	-14	92	0.8*
Oc1ccc(/C=N/Nc2ccnc3cc(Cl)ccc23)cc1O	-10	-11	-1	-28
CSC(=S)NN=C(C)c1cccc(C)n1	25	27*	.	.
COc1ccc(C2C(C#N)=C(N)OC3=C2C(=O)CC(C)(C)C3)c([N+](=O)[O-])c1OC (stereo not drawn)	45*	7	-8	1
Oc1ccc(/C=N/NC(=S)Nc2cccnc2)cc1	38*	23*	-5	1
COC(=O)C1N[C@@H]([C@@H](NC(=O)COc2ccccc2)C(=O)NCc2ccccc2)SC1(C)C (stereo partly drawn)	-5	32*	.	.
CC1(c2ccc3ccccc3c2)NC(=O)N(CC(=O)NCC(C)(C)N2CCOCC2)C1=O (stereo not drawn)	-6	2	.	.
COc1ccc(C2=NN(C(=O)CCCC(=O)O)C(c3cn(-c4ccccc4)nc3-c3ccccc3)C2)cc1 (stereo not drawn)	-7	-44	74*	1
Cc1ccc(NC(=S)Nc2ccccn2)cc1C	40*	4	1	-2
COC(=O)CCC(=O)OC1(C)C(=O)C=C2C=C(C3CC3)N(c3ccccc3)C=C2C1=O (stereo not drawn)	6	13	?	?
C=C1CCN([C@@H](CC(C)C)C(=O)NCCC(C)C)S(=O)(=O)c2ccccc21	10	24*	.	.
CCc1cc(C(=O)Nc2ccc(OC)nc2)sc1C	86	24*	.	.
NC(=S)N/N=C/c1cc([N+](=O)[O-])ccc1OCCOc1ccccc1	-71	25*	5	3
O=C(CCCC(=O)OCC(=O)c1cccs1)Nc1ccc(F)cc1	-5	-10	2	-2
CC(=O)c1ccc2cccc3c2c1N=CN3C	17	-11	72*	45
CCn1c(N)c(C(=O)NCc2cccnc2)sc1=S	38	26*	1	-2
COc1ccc(NC(=O)CN2C(=O)COc3ccc(S(=O)(=O)N4CCOCC4)cc32)cc1Cl	1	-7	.	.
CCCc1ccc(OCC(O)CN2CCN(c3ccccn3)CC2)cc1 (stereo not drawn)	4	2	-6	8
SMILES	MLLE-PAM2 inh	NRP1-CendR mod	eIF4H inh	PABP polyA inh
COc1cccc(C(=O)NCc2ccc3[nH]c(C)cc3c2)c1	38*	-58	6	5
C=C(C)C(=O)Nc1cccc(C2=NOC3(C2)C[C@H](C(N)=O)N(C(=O)CC#N)C3)c1 (stereo partly drawn)	.	.	89*	29
CCOc1ccccc1CNC(=O)Cn1nc(C)c2c(C)n(-c3ccc(C)cc3)nc2c1=O	-9	-9	.	.
O=C1NC(Cc2ccccc2)C(=O)N1Cc1ccccc1 (stereo not drawn)	-9	-2	.	.
COc1ccc(S(=O)(=O)NC(CC(C)C)C(=O)NC(C)c2cccs2)cc1 (stereo not drawn)	5	9	.	.
O=C(NCC1COc2ccccc2O1)Nc1ccccc1F (stereo not drawn)	11	19*	-14	-8
CC(=O)Nc1ccccc1OCC(=O)c1cc(C)n(Cc2cccs2)c1C	9	8	-14	-12
